According to PubChem BioAssay (EPA / NIEHS):
Several values for one entry are separate records, joined by “and”; a condition that tells them apart may be missing. Equal values may be shown once. Inconclusive results are not listed. Activity calls are given as the source filed them. How the source made its calls: active means hit-call score of the fitted dose curve at least 0.9, where 1 is the maximum; inconclusive means response in the unintended direction; inactive means score below 0.9.

Test system: not listed separately
Assay: ATG_XTT_Cytotoxicity: Cytotoxicity Assessment in the Attagene TRANS-FACTORIAL HepG2 Assay (AID 2283584)
Method in brief: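 Viability endpoint from XTT after 24 h chemical exposure of reporter-transfected human HepG2 liver cells; signal loss fitted relative to DMSO negative control.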

Compound | outcome
Cc1cc(Cl)ccc1O | inactive
O=S1(=O)OC(c2cc(Br)c(O)c(Br)c2)(c2cc(Br)c(O)c(Br)c2)c2ccccc21 | inactive
C#CCOC(=O)/C=C(C)/C=C/CC(C)CCCC(C)C (stereo not drawn) | inactive
COc1ccc(N)cc1 | inactive
CC(C)[N+](=O)[O-] | inactive
Cc1ccccc1OP(=O)(Oc1ccccc1C)Oc1ccccc1C | inactive
CC(C)(C1CCC(O)CC1)C1CCC(O)CC1 (stereo not drawn) | inactive
COCCl | inactive
C=CC(=O)NC(C)(C)CC(C)=O | inactive
N#Cc1ccc(Cl)cc1 | inactive
O=C1c2ccccc2C(=O)C1C(=O)C(c1ccccc1)c1ccc(Cl)cc1 (stereo not drawn) | inactive
CCN(N=O)C(N)=O | inactive
CCCCS(=O)(=O)Cl | inactive
Cc1c([N+](=O)[O-])c(C)c([N+](=O)[O-])c(C(C)(C)C)c1[N+](=O)[O-] | inactive

Test system: not listed separately
Assay: TOX21_p53_BLA_p2_viability: Viability Assessment in the Tox21 HCT-116 p53 Agonism Beta-lactamase Assay, Phase 2 (AID 2283591);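 further: compound exposure lasted 16 h at 37 °C; actives lower the ATP signal meaning cytotoxicity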
Method in brief: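 Cytotoxicity readout: CellTiter-Glo ATP luminescence, 30 min at room temperature, after the beta-lactamase read. Cells were HCT116 exposed 16 h at 37C to compounds pin-transferred at 217-fold dilution from DMSO stocks.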

Compound | outcome | AC50
O=C(NC(=O)c1c(F)cccc1F)Nc1cc(Cl)c(F)c(Cl)c1F | inactive | –
O=C=Nc1ccc(Cl)cc1 | inactive | –
O=C(Cc1ccccc1)OCCc1ccccc1 | inactive | –
Nc1ccc(Br)cc1 | inactive | –
c1ccc(-c2cccc(-c3ccccc3)c2)cc1 | inactive | –
C=C(C)C(=O)OCC(CC)CCCC (stereo not drawn) | inactive | –
CC(C)C(C)(N)C#N (stereo not drawn) | inactive | –
O=[N+]([O-])c1cc([As](=O)(O)O)ccc1O | inactive | –
CCC[CH2][Sn]([Cl])([Cl])[CH2]CCC | – | 552 nM (active) and 2.76 µM (active)
CC(C)=CC1C(C(=O)OCc2cccc(Oc3ccccc3)c2)C1(C)C (stereo not drawn) | inactive | –
CCCCC(CC)C(=O)Cl (stereo not drawn) | inactive | –
O=NN1CCCCCC1 | inactive | –

Biological target: Cellular tumor antigen p53 (Homo sapiens) (UniProt P04637)
Sequence (P04637 whole entry, looked up): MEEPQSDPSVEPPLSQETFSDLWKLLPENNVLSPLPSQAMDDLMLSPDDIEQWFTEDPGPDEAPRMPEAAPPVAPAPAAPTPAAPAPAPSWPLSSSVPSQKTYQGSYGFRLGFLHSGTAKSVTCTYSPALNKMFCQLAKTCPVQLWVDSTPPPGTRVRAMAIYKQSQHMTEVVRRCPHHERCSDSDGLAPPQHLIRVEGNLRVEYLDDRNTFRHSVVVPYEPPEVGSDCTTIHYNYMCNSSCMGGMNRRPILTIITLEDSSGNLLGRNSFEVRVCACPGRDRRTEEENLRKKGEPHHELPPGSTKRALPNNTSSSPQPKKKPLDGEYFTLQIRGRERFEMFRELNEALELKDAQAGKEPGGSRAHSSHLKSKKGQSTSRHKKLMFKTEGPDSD
Assay: TOX21_p53_BLA_p2_ratio: Tox21 HCT-116 p53 Agonism Beta-lactamase Assay, Ratio, Phase 2 (AID 2283592)
Method in brief: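 Read-out is the blue/green (460/530 nm, 405 nm excitation) ratio after 2 h CCF4-AM loading, fitted as gain versus DMSO. Compounds, pinned at 217-fold dilution from DMSO stocks, stayed 16 h on HCT-116 beta-lactamase reporter cells seeded 5 h earlier.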

Compound | outcome | AC50
O=C(NC(=O)c1c(F)cccc1F)Nc1cc(Cl)c(F)c(Cl)c1F | inactive | –
Cc1cccc(N=Nc2ccc(N(C)C)cc2)c1 | inactive | –
Cc1cc(Cl)ccc1O | inactive | –
C#CCO | inactive | –
CC(C=O)Cc1ccc2c(c1)OCO2 (stereo not drawn) | inactive | –
O=C=Nc1ccc(Cl)cc1 | inactive | –
O=C(Cc1ccccc1)OCCc1ccccc1 | inactive | –
CC(C)[N+](=O)[O-] | inactive | –
Nc1ccc(Br)cc1 | inactive | –
Cc1ccccc1OP(=O)(Oc1ccccc1C)Oc1ccccc1C | inactive | –
CC(C)(C1CCC(O)CC1)C1CCC(O)CC1 (stereo not drawn) | inactive | –
c1ccc2c(c1)Oc1ccccc1O2 | inactive | –
CC(C)(c1ccccc1)c1cc(-n2nc3ccccc3n2)c(O)c(C(C)(C)c2ccccc2)c1 | inactive | –
c1ccc(-c2cccc(-c3ccccc3)c2)cc1 | inactive | –
C=C(C)C(=O)OCC(CC)CCCC (stereo not drawn) | inactive | –
CC(C)C(C)(N)C#N (stereo not drawn) | inactive | –
COCCl | inactive | –
Nc1nc(N)nc(Cl)n1 | inactive | –
CCCCOC(=O)COC(=O)c1ccccc1C(=O)OCCCC | inactive | –
N#Cc1ccc(Cl)cc1 | inactive | –
CCC[CH2][Sn]([Cl])([Cl])[CH2]CCC | – | 1.59 µM (active) and 14.3 µM (active)
CC(c1ccc(O)cc1)c1ccc(O)cc1 | inactive | –
CCN(N=O)C(N)=O | inactive | –
CCCCC(CC)C(=O)Cl (stereo not drawn) | inactive | –
OCCCCO | inactive | –
O=NN1CCCCCC1 | inactive | –
OC[P+](CO)(CO)CO | inactive | –
